Results on 11 compounds are retold here after PubChem BioAssay (NCATS).

Records with an inconclusive call do not appear. Entries that show only a call come without a potency. Calls of active or inactive are those of the source. The call rests on the fitted dose curve; in most records, active means well fitted activation curve with a large enough effect; inconclusive means small, poorly fitted or top-dose-only effect; inactive means flat fitted curve, though single readings scatter.
Potency means the concentration at half of the fitted maximal effect.

Sequence of Nuclear receptor subfamily 1 group I member 3 (Homo sapiens) (Q14994 whole entry, looked up): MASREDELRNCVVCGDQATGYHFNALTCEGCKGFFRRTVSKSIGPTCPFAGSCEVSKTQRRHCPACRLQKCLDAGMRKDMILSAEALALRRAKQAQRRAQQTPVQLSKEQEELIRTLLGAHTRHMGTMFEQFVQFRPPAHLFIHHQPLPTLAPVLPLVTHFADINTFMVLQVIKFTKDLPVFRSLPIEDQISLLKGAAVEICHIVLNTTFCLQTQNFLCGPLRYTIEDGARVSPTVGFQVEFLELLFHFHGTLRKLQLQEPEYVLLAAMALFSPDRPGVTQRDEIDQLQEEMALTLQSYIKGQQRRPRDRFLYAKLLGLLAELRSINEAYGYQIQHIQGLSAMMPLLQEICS

For the assay, the target named is Nuclear receptor subfamily 1 group I member 3 (Homo sapiens) (UniProt Q14994). Description: Primary qHTS for agonist of constitutive androstane receptor (CAR) against the NCATS DSHEA and TCM libraries (AID 1794839).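 On activation: HepG2 cells expressing human CAR with a CYP2B6 reporter plus PK11195 antagonist.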 The settings on record: CAR agonist reporter cells, qHTS luminescence, CAR antagonist co-added at 0.75 µM; series mostly up to 40 µM. An excerpt:
National Center for Advancing Translational Sciences (NCATS), Rockville, MD
National Institute of Health (NIH), Bethesda, Maryland
Dietary Supplements and Natural Products have minor oversight of their safety and efficacy. We assembled a collection of Dietary Supplements and Natural Products (DSNP) as well as Traditional Chinese Medicinal (TCM) Plant extracts, which were screened against an in vitro panel of assays, including a liver cytochrome p450 enzyme panel, CAR/PXR signaling pathways, and P-gp transporter assays, to assess their activity. This pipeline facilitated the interrogation of Natural Product-Drug Interaction (NaPDI) through prominent metabolizing pathways. In addition, we compared the activity profiles of the DSNP/TCM substances with those of an approved drug collection. Many of the approved drugs have well-annotated mechanisms of action (MOA) while the MOAs for most of the DSNP and TCM samples remain unknown. Based on the premise that compounds with similar activity profiles tend to share similar targets or MOA, we clustered the library activity profiles to identify overlap with the NCATS Pharmaceutical Collection to predict the MOAs of the DSNP/TCM substances. Overall, we highlight four significant bioactivity profiles (measured by p-values) as examples of this prediction.
To this end, we profiled both collections for potential CAR and/or PXR activity, employing a previously published 1536-well qHTS assay.
PROTOCOL TABLE (as described by Inglese J, Shamu CE and Guy RK. 2007)
SEQUENCE No. (e.g., 1, 2, 3, etc.); […] (e.g., Cells, Incubation, Reagent, etc.); VALUE; DESCRIPTION.
1; Cells; 4 uL; 1536-well white Greiner assay plate.
2; Incubation; 5 hours; 37C, 95% humidity, 5% CO2.
3; Compounds; 23 nL; Kalypsis pin tool (Wako USA) equipped with 1536-well pin head to transfer to the assay plates.
4; Reagent; 1 uL; 0.75 uM PK11195 (final concentration).
5; Incubation; 24 hours; 37C, 5% CO2.
6; Detection Reagent 1; 1 uL; CellTiter-Fluor (Promega).
7; Incubation; 1 hour; 37C, 5% CO2.
8; Detector 1; Fluorescence intensity; ViewLux plate reader (excitation 405 nm, emission 540 nm).
9; Detection Reagent 2; 4 uL; ONE-Glo Luciferase reagent (Promega).
10; Incubation; 30 min; room temperature.
11; Detector 2; Luminescence intensity; ViewLux.
NOTES (numbers refer to Sequence numbers above)
1. 4 µL of HepG2-CYP2B6-hCAR cells at 6.25 x 10^5 cells/mL (2,500 cells/well) were dispensed using a Multidrop Combi dispenser in tissue culture-treated 1536-well white assay plates (Greiner Bio-One) in the same culture media, without geneticin and blasticidin included.
2. Plates were incubated for 5 hours at 37 degrees C, 95% humidity, and 5% CO2 to allow for cell attachment.
3. Compounds (final concentrations of most substances ranged from 15.6 nM to 31.9 µM), positive control (for agonist mode: 6-(4-Chlorophenyl)imidazo[2,1-b][1,3]thiazole-5-carbaldehyde O-(3,4-dichlorobenzyl)oxime (CITCO) with a final concentration range 2.8 nM to 92 µM were transferred (23 nL) via pintool (Wako Automation).
4. After compound transfer, plates were dispensed with 1 µL of the known hCAR antagonist PK11195 (final concentration of 0.75 µM) in the agonist mode using a BioRAPTR FRDTM.
6. 1 µL of CellTiter-Fluortrade mark (Promega, Madison, Wisconsin) was added using a BioRAPTR FRDTM.
8. Fluorescence intensity (Ex/Em = 405 nm/540 nm) is obtained using the ViewLux plate reader to determine cell viability.
9. 4 µL of ONE-Glotrade mark Luciferase reagent (Promega) was added to each well using the BioRAPTR FRDTM,
10. Luminescence intensity is read using the ViewLux detector.
Inglese J, Shamu CE and Guy RK, Reporting data from high throughput screening of small molecule libraries, Nature Chemical Biology, 2007, 3(8): 438-441. doi.org/10.1038/nchembio0807-438.
(In general: qHTS replaces the single test concentration by a dilution series.)
Consider `CC(C)=CCC/C(C)=C/C=C/C(C)=C/C=C/C(C)=C/C=C/C=C(C)/C=C/C=C(C)/C=C/C=C(\C)CCC=C(C)C`, for which the Potency result is “inactive”.
For `Oc1ccc(/C=C/c2cc(O)cc(O)c2)cc1`, the Potency is 31.6 µM (active).
`CCCCCCCCCCCC(=O)OCC(O)CO` (stereo unspecified): the Potency result is “inactive”.
On the same count and under the same terms, as for `C=C1CC[C@H](O)CC1=C/C=C1\CCC[C@]2(C)[C@@H]([C@H](C)/C=C/[C@H](C)C(C)C)CC[C@@H]12`, the entry is “inactive”.
Regarding `CCCCC/C=C\C/C=C\C/C=C\CCCCC(=O)O`, the activation was -21.9% [at 5 µM] (inactive).
In the case of `Cc1ncc(C[n+]2csc(CCO)c2C)c(N)n1`, the Potency result was “inactive”.
On the same count and under the same terms, as for `COC1=C(OC)C(=O)C(C/C=C(\C)CC/C=C(\C)CC/C=C(\C)CC/C=C(\C)CC/C=C(\C)CC/C=C(\C)CC/C=C(\C)CC/C=C(\C)CC/C=C(\C)CCC=C(C)C)=C(C)C1=O`, the entry is “inactive”.
As for `Oc1cccc(O)c1O`, the Potency result is “inactive”.
`CC/C=C\C/C=C\C/C=C\CCCCCCCC(=O)O`: the Potency result was “inactive”.
Still for that read-out and setting: as for `CC(C)=CCC/C(C)=C/CC/C(C)=C/CC/C(C)=C/CC1=C(C)C(=O)c2ccccc2C1=O`, the entry is “inactive”.
For the compound `CC/C=C\C/C=C\C/C=C\C/C=C\C/C=C\C/C=C\CCC(=O)O`, the Potency entry was “inactive”.
